This note sets out measurements from PubChem BioAssay AID1851 (National Center for Advancing Translational Sciences (NCATS), 2009).

The whole screen tested about 16,000 compounds, of which about 5,800 (36%) were called active. Inconclusive results (about 23%) are left out. Calls follow the shape of the dose curve; as a rule, active = well fitted curve in the direction sought with a large enough effect; inconclusive = small, poorly fitted or top-dose-only effect, or effect the other way; inactive = no such curve, though single readings can be large or run the other way. The list shows a part of the results. Square brackets hold non-standard residues; d marks the D form. Peptide text beside a SMILES is read from it.
% is scaled to controls: 0 for no effect and ±100 for the full control effect.

This experiment deals with Cytochrome P450 2C19 (Homo sapiens) (UniProt P33261). Nature of the experiment: Cytochrome panel assay with activity outcomes. To be noted: recombinant CYP, pro-luciferin dealkylation, luminescence, p450-cyp2c19; series mostly up to 57.1 µM.
Chain of Cytochrome P450 2C19 (Homo sapiens) (P33261 whole entry, looked up): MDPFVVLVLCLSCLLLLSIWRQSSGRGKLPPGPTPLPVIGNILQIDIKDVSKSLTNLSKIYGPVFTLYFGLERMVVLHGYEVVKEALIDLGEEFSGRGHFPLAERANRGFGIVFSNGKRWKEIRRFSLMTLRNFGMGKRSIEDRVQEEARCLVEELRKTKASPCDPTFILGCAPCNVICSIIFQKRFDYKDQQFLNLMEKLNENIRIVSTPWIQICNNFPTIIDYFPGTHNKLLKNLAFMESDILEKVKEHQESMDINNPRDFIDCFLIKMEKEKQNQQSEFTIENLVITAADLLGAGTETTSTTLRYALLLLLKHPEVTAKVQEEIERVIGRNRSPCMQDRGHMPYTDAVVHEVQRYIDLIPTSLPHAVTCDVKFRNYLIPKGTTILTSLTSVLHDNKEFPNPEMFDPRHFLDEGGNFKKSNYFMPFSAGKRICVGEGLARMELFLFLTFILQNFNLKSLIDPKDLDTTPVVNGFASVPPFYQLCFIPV
On to `CCOCC(=O)Nc1cc(-c2cn3cccnc3n2)ccc1C`, for which the AC50 result was “inactive”.

Take `CN(C)c1ncc2nc(-c3ccc(Cl)cc3)c(=O)n(C)c2n1`: the AC50 result is “inactive”.

For `COc1cccc([C@@H]2Oc3ccc(Br)cc3C(=O)[C@H]2O)c1`, the AC50 was 3.16 µM (active).

`N#Cc1ccc(CN2CCCC3(CCN(C(=O)c4cccc(F)c4)CC3)C2)cc1`: the AC50 result is “inactive”.

Turning to `Cc1[nH]c2c(C)ccc(C)c2c1CC(=O)O`, the AC50 was 0.316 µM (active).

For `O=c1nc2ccccc2c2n1C[C@H](CN1CCN(c3ccccc3)CC1)N2`, the AC50 entry is “inactive”.

Turning to `COc1ccc2[nH]cc(CCNc3ncncc3-c3ccccc3OC)c2c1`, the AC50 was 0.0794 µM (active).

With `Cc1ccc(C(C2C(=O)CC(C)(C)CC2=O)C2C(=O)CC(C)(C)CC2=O)s1`, the AC50 was 11.2 µM (active).

With `COc1ccc(Cc2ccccc2C(=O)O)c2ccccc12`, the activity, negative = inhibition is 12.2% [at 11.4 µM] (inactive).

As for `CCC1(C)CC(CCNS(=O)(=O)c2ccc(C)cc2)(c2ccc(C)cc2)CCO1` (stereo unspecified), the AC50 was 3.98 µM (active).

As to `Cc1ccc(S(=O)(=O)CC(O)CN2CCCC2=O)cc1` (stereo unspecified), the AC50 was 10 µM (active).

`C=CC1=C(C)C2=Cc3c(C=C)c(C)c4[n]3[Sn+2][n]3c(c(C)c(CCC(=O)O)c3=CC3=NC(=C4)C(C)=C3CCC(=O)O)=CC1=N2`: the AC50 result is “inactive”.

With `Cc1nn(CC(=O)NCc2ccccc2)c(C)c1[N+](=O)[O-]`, the AC50 result was “inactive”.

Take `NC(N)=NC[C@@H]1CCCCCCN1`: the activity, negative = inhibition is 23.1% [at 11.4 µM] (inactive).

Take `COC(=O)[C@@]1(Cc2ccc(F)cc2)[C@H]2c3cc(C(=O)N4CCCC4)n(CCc4c[nH]c5ccc(OC)cc45)c3C[C@H]2CN1C(=O)c1ccccc1`: the concentration at half-maximal activity (AC50) is 7.94 µM (active).

With `O=C(NCc1cccnc1)[C@@H]1[C@@H](C(=O)O)[C@H]2CC[C@@H]1O2`, the activity, negative = inhibition is 23.6% [at 11.4 µM] (inactive).

On to `CCOC(=O)C1(N(CC)CC)Sc2cc(C)ccc2NC1=O` (stereo unspecified), for which the AC50 was 0.0891 µM (active).

Consider `COc1cc(C(=O)Oc2ccccc2/C=N/NC(=O)c2ccc(C)cc2)cc(OC)c1OC`, for which the AC50 was 0.398 µM (active).

On to `COc1ccccc1OC[C@H](O)COC(N)=O`, for which the AC50 result is “inactive”.

`Cc1cccc(NC(=O)C2CCN(S(=O)(=O)c3cccc4nsnc34)CC2)n1`: the AC50 is 10 µM (active).

Take `Cc1ccccc1C(=O)c1c[nH]c(C(=O)NCC2CCCO2)c1` (stereo unspecified): the AC50 was 1 µM (active).

Regarding `O=C(/C=C\c1ccc(O)c(O)c1)O[C@@H](Cc1ccc(O)c(O)c1)C(=O)O`, the AC50 entry is “inactive”.

As to `O=C(COc1ccccc1Cl)NC(=S)Nc1cccc(NC(=O)c2ccccc2Cl)c1`, the AC50 was 0.631 µM (active).

For the molecule `CCCn1nc2cc(C(=O)NCCCCc3ccccc3)ccc2c1OCC`, the AC50 is 6.31 µM (active).

On to `COC(=O)c1nn(-c2ccccc2)c(-c2ccccc2)c1C(=O)c1ccccc1`, for which the AC50 is 8.91 µM (active).

On to `COc1c(Cl)cc(Cl)cc1CNCCNCCO`, for which the AC50 result was “inactive”.

Turning to `CCN1C(=O)[C@H]2[C@H]3[C@H](O)[C@H](O)C/C(=N/OCC[C@H]4C=C[C@H](OC(C)=O)[C@@H](COC(C)=O)O4)[C@@H]3CC[C@@H]2C1=O`, the activity, negative = inhibition is 0.181% [at 11.4 µM] (inactive).

With `O=S(=O)(O)c1ccc(-c2nnc(-c3ccccn3)nc2-c2ccc(S(=O)(=O)O)o2)o1`, the activity, negative = inhibition is -6.8% [at 11.4 µM] (inactive).

`CN(C(=O)c1c(O)c2ccccc2n(C)c1=O)c1ccccc1`: the AC50 entry is “inactive”.

With `COc1ccc(Oc2ncc3nc(-c4cn(C)c5ccccc45)c(=O)n(C)c3n2)cc1`, the AC50 result was “inactive”.

For the molecule `C/C(=C\C(=O)c1ccc(Br)cc1)NCc1ccc2c(c1)OCO2`, the AC50 is 8.91 µM (active).

`O=C(OCC#CCSc1nnc(-c2cccc3ccccc23)o1)c1ccco1`: the AC50 was 3.16 µM (active).

Take `COC(=O)c1cc(C(=O)c2ccc(Cl)cc2Cl)cn1C`: the AC50 is 5.62 µM (active).

Regarding `COC(=O)c1cc(NS(=O)(=O)c2ccc(N3CCCCCC3)c([N+](=O)[O-])c2)cc(C(=O)OC)c1`, the AC50 was 5.62 µM (active).

Turning to `Cc1ccc(C(=O)N2CCN(c3cc(=O)[nH]nc3-c3ccccc3)CC2)cc1`, the AC50 is 20 µM (active).

With `COc1cc(/C=C2\SC(=S)N(Nc3ccccc3)C2=O)cc(OC)c1OC`, the AC50 was 11.2 µM (active).

As to `O=C(Nc1cc(Sc2ccccn2)cc([N+](=O)[O-])c1)c1ccc(Cl)cc1`, the half-maximal activity concentration (AC50) is 3.16 µM (active).

`Cc1ccnc(NCn2nnc3ccccc32)c1`: the AC50 is 15.8 µM (active).

On to `Clc1ccc2c(N3CCC(CCC4CCN(c5ncnc6cc(Cl)ccc56)CC4)CC3)ncnc2c1`, for which the activity, negative = inhibition was -1.06% [at 11.4 µM] (inactive).

As for `Cc1cccc(CNc2cc(-c3ccc(N(C)C)cc3)ncn2)c1`, the AC50 was 3.16 µM (active).

With `COc1cccc2c(=O)c(C(=O)NCc3cccs3)c[nH]c12`, the AC50 is 7.94 µM (active).

As for `Cc1ccc(C(=O)O)cc1N1C(=O)c2cccc3cc(Br)cc(c23)C1=O`, the AC50 was 14.1 µM (active).

With `C=CCN=C(NC#N)SCc1ccccc1`, the AC50 was 14.1 µM (active).

For the molecule `OCCNc1ncnc2nc[nH]c12`, the activity, negative = inhibition is 10.2% [at 11.4 µM] (inactive).

With `Nc1nc2c(ncn2COC(CO)CO)c(=O)[nH]1`, the AC50 entry was “inactive”.

Consider `Cc1c(Cl)cnc(NC(=O)COC(=O)CCS(=O)(=O)c2ccccc2)c1Cl`, for which the AC50 was 20 µM (active).

Consider `CCOc1cc(CNCCc2ccc(S(N)(=O)=O)cc2)cc(Cl)c1OCc1ccccc1`, for which the AC50 was 3.55 µM (active).

Consider `O=C(CSCc1ccc(Cl)cc1)Nc1nccs1`, for which the AC50 was 2.51 µM (active).

As to `COc1ccccc1/C=N/NC(=O)CC(=O)Nc1ccc(Cl)c(Cl)c1`, the AC50 was 11.2 µM (active).

As to `CCC1C(=O)N=C(SCC(=O)Nc2ccc(C(=O)OC)cc2)NC1=O` (stereo unspecified), the AC50 was 22.4 µM (active).

For `CC(C)(C)c1cc(Br)c(O)c(CN(Cc2cc(C(C)(C)C)cc(Br)c2O)C2CCCCC2)c1`, the AC50 is 0.631 µM (active).

Consider `COc1ccc(-c2coc3cc4oc(=O)cc(C)c4cc23)cc1F`, for which the AC50 was 3.55 µM (active).

Take `COc1ccc2c(Cl)c(-c3nnco3)sc2c1`: the AC50 was 7.94 µM (active).

With `CCN1CCC[C@H]1CNC(=O)c1cc(S(N)(=O)=O)ccc1OC`, the AC50 result was “inactive”.

Take `Cn1nc(C(F)(F)F)c(C(=O)Nc2ccc(F)cc2F)c1Sc1ccc(C(F)(F)F)cc1`: the AC50 was 0.631 µM (active).

As for `Cc1ccc(-n2c(-c3cc(C)n(C)n3)n[nH]c2=S)cc1`, the AC50 result is “inactive”.

For the molecule `Cn1c(=O)c2c(nc(N3CCN(c4ccccn4)CC3)n2Cc2ccc(Cl)cc2Cl)n(C)c1=O`, the AC50 is 6.31 µM (active).

As for `O=C(O)[C@@H]1[C@@H](C(=O)Nc2ncccn2)[C@@H]2C=C[C@@H]1O2`, the activity, negative = inhibition was 0.77% [at 11.4 µM] (inactive).

For the molecule `COc1ccccc1NC(=O)CN1CCN(CC(=O)Nc2ccc(OCc3ccccc3)cc2)CC1`, the AC50 is 0.631 µM (active).

`COC(=O)c1ccccc1NC(=O)c1cc2nc(C3CC3)cc(C(F)(F)F)n2n1`: the AC50 entry is “inactive”.

For the molecule `O=C(/C=C/c1ccc(Cl)cc1)NCCSc1ccccc1`, the AC50 is 1.78 µM (active).

As to `Cc1cccc(OC2(c3ccccc3)OC(=O)c3ccccc32)c1C` (stereo unspecified), the AC50 is 2.51 µM (active).

With `O=C(N/N=C\c1cn(-c2ccccc2)nc1-c1ccccc1)c1ccc2c(c1)OCO2`, the AC50 is 3.16 µM (active).

Take `COc1cccc([C@H](O)Cn2cc(-c3cccc(CON=C(C)C)c3)nn2)c1`: the activity, negative = inhibition was -19.8% [at 11.4 µM] (inactive).

`O=C(CSCc1ccccc1Cl)NNC(=O)c1ccccc1`: the AC50 was 5.01 µM (active).

For `O=C(Nc1cccc(Cl)c1)N1CCN2C(=O)c3ccccc3C12c1ccccc1` (stereo unspecified), the AC50 was 2.24 µM (active).

In the case of `O=C(c1cccc(F)c1)N1CCC2(CCCN(Cc3cc(C(F)(F)F)cc(C(F)(F)F)c3)C2)CC1`, the AC50 entry is “inactive”.

With `CC(=O)NNC(=O)C(O)(c1ccccc1)c1ccccc1`, the AC50 result was “inactive”.

For `CC(C)(C)NC(=O)COC(=O)c1cncc(Br)c1`, the AC50 was 22.4 µM (active).

`Cc1ccc(C(=O)N/C(=C\c2ccc([N+](=O)[O-])cc2)C(=O)NCCc2ccccc2)cc1`: the AC50 was 2 µM (active).

For the molecule `NC[C@@H]1O[C@H](O[C@@H]2[C@H](O[C@@H]3O[C@H](CO)[C@@H](COC[C@H]4O[C@@H](CN)[C@@H](O)[C@@H](O)[C@@H]4N)[C@@H]3O)[C@@H](O)[C@@H](N)C[C@H]2N)[C@@H](N)[C@H](O)[C@@H]1O`, the activity, negative = inhibition was 20.1% [at 25.6 µM] (inactive).

Turning to `N[C@H](CO)C(=O)NCC(=O)O` (H-[dS]-Gly-OH), the activity, negative = inhibition is 19% [at 11.4 µM] (inactive).

As to `CS(=O)(=O)N(CC(=O)Nc1cccc(F)c1)c1cccc([N+](=O)[O-])c1`, the AC50 is 7.94 µM (active).

For `O=C(O)/C(=C\c1ccncc1)c1cccc2ccccc12`, the AC50 is 2.51 µM (active).

In the case of `NC(=O)/C(=C\c1ccncc1)c1cccc2ccccc12`, the AC50 was 2.51 µM (active).

Turning to `Cc1cnc(CNc2ncnc3ccc(-c4cccc(NS(C)(=O)=O)c4)cc23)cn1`, the AC50 entry was “inactive”.

For `CCOC(=O)CC(NC(=O)c1ccc(C)cc1)c1ccc(C)cc1` (stereo unspecified), the AC50 was 14.1 µM (active).

Turning to `COc1cc(CNCc2ccccn2)ccc1OCc1ccc(Cl)cc1Cl`, the AC50 was 3.98 µM (active).

Consider `COc1ccc(Nc2ncc3c(n2)CC(c2ccc(C)cc2)CC3=O)cc1` (stereo unspecified), for which the half-maximal activity concentration (AC50) was 8.91 µM (active).

For the molecule `O=C(O)Cc1cc2ccccc2nc1C(=O)O`, the AC50 result was “inactive”.

Take `COc1ccc(-c2nnc(SCc3cccc(C)c3)n2N)cc1`: the AC50 is 2.51 µM (active).

With `COCCn1c(=O)cnc2cnc(Oc3ccc(OC)cc3)nc21`, the AC50 result was “inactive”.

In the case of `O=[N+]([O-])c1cc(Cl)cc2c1nc(NCCO)c1ccccc12`, the activity, negative = inhibition was -34.6% [at 11.4 µM] (inactive).

Consider `Cc1ccc(C)c(OCCCC(C)(C)C(=O)O)c1`, for which the AC50 result is “inactive”.

Turning to `CN1CCCC2(CCN(S(=O)(=O)c3ccccc3)CC2)C1`, the AC50 entry is “inactive”.

Consider `NC1CCN(c2cccc(Cl)n2)CC1`, for which the AC50 result is “inactive”.

Take `COc1ccc2[nH]cc(CCNc3ncncc3-c3ccc(N(C)C)cc3)c2c1`: the AC50 was 1.58 µM (active).

As for `CCCN(CCC)CCCNC(=O)c1ccc2c(c1)N(CC)C(=O)c1ccccc1S2=O` (stereo unspecified), the AC50 entry was “inactive”.

For the molecule `O=C(O)COC(=O)Cc1ccccc1Nc1c(Cl)cccc1Cl`, the AC50 result was “inactive”.

`COc1ccc(Cc2c(N)nc(N)nc2N)cc1`: the AC50 entry was “inactive”.

`CN1CCC2(CC1)CCN(S(=O)(=O)c1ccccc1)CC2`: the AC50 result was “inactive”.

Turning to `COc1ccc(OC)c(Nc2nc(-c3cccc([N+](=O)[O-])c3)nc3ccccc23)c1`, the AC50 result was “inactive”.

For the molecule `CC(NC(=O)Cc1ccc(F)cc1)c1ccccc1` (stereo unspecified), the AC50 is 11.2 µM (active).

With `O=C(Nc1cccc(NC(=O)c2ccc(-c3cccc(Br)c3)o2)c1)c1ccco1`, the AC50 was 2.51 µM (active).

On to `Nc1n[nH]c2ccccc12`, for which the activity, negative = inhibition is -23.5% [at 11.4 µM] (inactive).

In the case of `CO[C@H]1[C@@H](OC(N)=O)[C@H](O)[C@@H](Oc2ccc3c(O)c(NC(=O)c4ccc(O)c(CC=C(C)C)c4)c(=O)oc3c2C)OC1(C)C`, the activity, negative = inhibition was 12.6% [at 25.6 µM] (inactive).
